# Measured values as given in the supplement of paper PMC10849652.
# Of roughly 7,900 targets only a part is listed; those with a hit were picked by preference. About 0.6% of all pairs of compound and target were hits. A number with no mark means an inactive call.
# Tests used:
# Assay in all cases: log2 fold change, soluble protein after heating vs DMSO (PISA); higher = thermal stabilisation; K562 cells, 10 uM, 30 min; active = over 0.2 and 3.5 SD of the protein, either way, in both replicates (recomputed)
# [1] = compound: COC1=CC=C(C=C1)CN2C=CC3=C2C=C(C=C3)C(=O)NO
# Outline: (§1)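 K562 cells at 2×10^6 cells/mL were treated for 30 min with 10 μM compound, and aliquots were heated for 3 min over 48°C-58°C before pooling. Extraction used PBS with 0.5% NP-40 at 4°C, and soluble protein was the supernatant after 21,000xg for 90 min, measured by TMTpro 16plex LC-MS/MS with channel sums equalised. Thermal stability values, relative to control samples and from duplicates, are log2 fold changes.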
# filanesib = compound: CON(C)C(=O)N1N=C(c2cc(F)ccc2F)S[C@@]1(CCCN)c1ccccc1 [filanesib]
# Outline: as §1
# zotarolimus = compound: CO[C@H]1C[C@@H]2CC[C@@H](C)[C@@](O)(O2)C(=O)C(=O)N2CCCC[C@H]2C(=O)O[C@H]([C@H](C)C[C@@H]2CC[C@H](n3cnnn3)[C@H](OC)C2)CC(=O)[C@H](C)/C=C(\C)[C@@H](O)[C@@H](OC)C(=O)[C@H](C)C[C@H](C)/C=C/C=C/C=C/1C [zotarolimus]
# Outline: as §1
# idasanutlin = compound: COc1cc(C(=O)O)ccc1NC(=O)[C@@H]1N[C@@H](CC(C)(C)C)[C@](C#N)(c2ccc(Cl)cc2F)[C@H]1c1cccc(Cl)c1F [idasanutlin]
# Outline: as §1
# alisertib = compound: COc1cc(Nc2ncc3c(n2)-c2ccc(Cl)cc2C(c2c(F)cccc2OC)=NC3)ccc1C(=O)O [alisertib]
# Outline: as §1
# [2] = compound: COc1cc2nc(-c3cc(F)ccc3O)nc(N[C@@H]3CNC[C@H]3C(C)(C)O)c2cc1OC
# Outline: as §1
# gefitinib = compound: COc1cc2ncnc(Nc3ccc(F)c(Cl)c3)c2cc1OCCCN1CCOCC1 [gefitinib]
# Outline: as §1
# [3] = compound: COc1cccc2cc(-c3nc([C@H]4CC[C@H](C(=O)O)CC4)n4ncnc(N)c34)[nH]c12
# Outline: as §1
# lapatinib = compound: CS(=O)(=O)CCNCc1ccc(-c2ccc3ncnc(Nc4ccc(OCc5cccc(F)c5)c(Cl)c4)c3c2)o1 [lapatinib]
# Outline: as §1
# pictilisib = compound: CS(=O)(=O)N1CCN(Cc2cc3nc(-c4cccc5[nH]ncc45)nc(N4CCOCC4)c3s2)CC1 [pictilisib]
# Outline: as §1
# Sequence of UniProt P01130 (P01130 whole entry, looked up): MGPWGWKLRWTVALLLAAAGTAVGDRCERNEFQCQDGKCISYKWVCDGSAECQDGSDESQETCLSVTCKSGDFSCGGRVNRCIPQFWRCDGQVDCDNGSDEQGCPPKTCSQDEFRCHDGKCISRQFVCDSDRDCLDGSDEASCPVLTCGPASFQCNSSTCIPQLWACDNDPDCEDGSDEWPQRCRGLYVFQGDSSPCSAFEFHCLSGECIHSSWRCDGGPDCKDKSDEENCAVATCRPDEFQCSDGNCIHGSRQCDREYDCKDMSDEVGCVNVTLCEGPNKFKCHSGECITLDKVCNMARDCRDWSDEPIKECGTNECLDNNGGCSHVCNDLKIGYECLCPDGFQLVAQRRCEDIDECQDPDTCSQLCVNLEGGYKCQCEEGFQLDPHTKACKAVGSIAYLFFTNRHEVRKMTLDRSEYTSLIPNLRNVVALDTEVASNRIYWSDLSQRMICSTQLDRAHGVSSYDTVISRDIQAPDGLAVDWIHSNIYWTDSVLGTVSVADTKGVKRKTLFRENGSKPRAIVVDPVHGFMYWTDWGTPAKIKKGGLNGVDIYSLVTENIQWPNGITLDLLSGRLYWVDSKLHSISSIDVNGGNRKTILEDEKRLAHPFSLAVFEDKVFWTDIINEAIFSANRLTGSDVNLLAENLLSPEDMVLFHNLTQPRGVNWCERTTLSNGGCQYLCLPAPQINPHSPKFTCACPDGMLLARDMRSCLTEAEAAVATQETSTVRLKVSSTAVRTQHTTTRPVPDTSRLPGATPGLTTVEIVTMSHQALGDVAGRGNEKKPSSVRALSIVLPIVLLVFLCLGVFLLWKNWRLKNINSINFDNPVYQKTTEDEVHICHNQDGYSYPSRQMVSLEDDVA
# Sequence of UniProt Q9NQ29 (Q9NQ29 whole entry, looked up): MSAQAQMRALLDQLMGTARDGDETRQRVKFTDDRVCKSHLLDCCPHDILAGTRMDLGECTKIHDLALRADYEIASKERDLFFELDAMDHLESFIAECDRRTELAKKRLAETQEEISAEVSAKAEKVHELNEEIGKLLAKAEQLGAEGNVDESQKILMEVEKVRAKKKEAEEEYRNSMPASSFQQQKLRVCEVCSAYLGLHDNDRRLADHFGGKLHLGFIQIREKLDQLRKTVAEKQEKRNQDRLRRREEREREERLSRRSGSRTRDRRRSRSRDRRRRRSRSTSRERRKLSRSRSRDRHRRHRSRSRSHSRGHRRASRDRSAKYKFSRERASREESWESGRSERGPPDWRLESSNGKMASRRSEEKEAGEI
# Sequence of UniProt Q02750 (Q02750 whole entry, looked up): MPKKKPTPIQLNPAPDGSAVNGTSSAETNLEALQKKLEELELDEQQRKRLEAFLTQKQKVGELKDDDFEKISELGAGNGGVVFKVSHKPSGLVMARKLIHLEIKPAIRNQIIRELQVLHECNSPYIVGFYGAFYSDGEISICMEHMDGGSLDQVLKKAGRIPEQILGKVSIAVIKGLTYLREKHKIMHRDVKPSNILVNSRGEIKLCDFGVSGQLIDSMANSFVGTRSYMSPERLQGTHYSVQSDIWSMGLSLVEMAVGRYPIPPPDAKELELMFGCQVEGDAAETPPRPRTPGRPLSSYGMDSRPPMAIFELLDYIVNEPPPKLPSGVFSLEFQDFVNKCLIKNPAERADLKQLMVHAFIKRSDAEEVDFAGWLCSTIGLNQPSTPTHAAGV
# Sequence of UniProt P23368 (P23368 whole entry, looked up): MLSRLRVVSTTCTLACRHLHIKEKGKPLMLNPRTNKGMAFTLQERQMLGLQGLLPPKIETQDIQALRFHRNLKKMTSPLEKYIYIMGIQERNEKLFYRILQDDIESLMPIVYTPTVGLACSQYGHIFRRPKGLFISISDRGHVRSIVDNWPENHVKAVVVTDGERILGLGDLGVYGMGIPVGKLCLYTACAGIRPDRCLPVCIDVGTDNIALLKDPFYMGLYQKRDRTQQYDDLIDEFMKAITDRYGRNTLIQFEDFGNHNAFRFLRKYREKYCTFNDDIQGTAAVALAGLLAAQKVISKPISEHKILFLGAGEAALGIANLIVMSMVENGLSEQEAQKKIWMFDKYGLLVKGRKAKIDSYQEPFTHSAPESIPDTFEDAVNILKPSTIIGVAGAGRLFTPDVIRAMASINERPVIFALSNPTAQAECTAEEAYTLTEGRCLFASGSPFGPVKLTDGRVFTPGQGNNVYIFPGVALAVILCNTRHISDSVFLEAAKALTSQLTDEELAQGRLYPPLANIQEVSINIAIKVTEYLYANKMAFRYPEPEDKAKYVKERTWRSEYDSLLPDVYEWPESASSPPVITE
# Sequence of UniProt Q9Y2X0 (Q9Y2X0 whole entry, looked up): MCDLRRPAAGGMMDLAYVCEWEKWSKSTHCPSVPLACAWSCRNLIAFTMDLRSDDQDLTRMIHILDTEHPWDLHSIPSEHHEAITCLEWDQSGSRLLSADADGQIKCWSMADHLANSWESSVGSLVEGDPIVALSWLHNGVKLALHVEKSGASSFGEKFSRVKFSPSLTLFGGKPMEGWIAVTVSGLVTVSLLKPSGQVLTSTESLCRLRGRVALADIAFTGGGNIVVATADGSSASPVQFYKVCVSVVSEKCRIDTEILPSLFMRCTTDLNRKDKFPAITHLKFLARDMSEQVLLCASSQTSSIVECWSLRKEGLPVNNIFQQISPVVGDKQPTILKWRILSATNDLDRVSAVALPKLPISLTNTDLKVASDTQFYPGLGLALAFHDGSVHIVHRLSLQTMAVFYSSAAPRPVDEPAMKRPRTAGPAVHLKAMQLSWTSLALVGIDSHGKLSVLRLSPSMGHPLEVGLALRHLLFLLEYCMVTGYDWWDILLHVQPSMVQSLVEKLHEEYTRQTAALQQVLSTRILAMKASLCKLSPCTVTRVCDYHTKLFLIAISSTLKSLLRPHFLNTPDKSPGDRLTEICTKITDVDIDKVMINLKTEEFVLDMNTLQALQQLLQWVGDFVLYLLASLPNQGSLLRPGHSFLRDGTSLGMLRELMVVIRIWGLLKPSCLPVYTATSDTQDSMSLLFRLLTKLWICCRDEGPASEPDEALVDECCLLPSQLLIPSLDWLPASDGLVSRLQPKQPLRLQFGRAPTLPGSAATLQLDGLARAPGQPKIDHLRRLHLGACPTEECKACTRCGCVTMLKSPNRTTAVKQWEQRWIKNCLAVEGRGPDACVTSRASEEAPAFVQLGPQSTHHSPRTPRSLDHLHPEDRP
# Sequence of UniProt Q9H3F6 (Q9H3F6 whole entry, looked up): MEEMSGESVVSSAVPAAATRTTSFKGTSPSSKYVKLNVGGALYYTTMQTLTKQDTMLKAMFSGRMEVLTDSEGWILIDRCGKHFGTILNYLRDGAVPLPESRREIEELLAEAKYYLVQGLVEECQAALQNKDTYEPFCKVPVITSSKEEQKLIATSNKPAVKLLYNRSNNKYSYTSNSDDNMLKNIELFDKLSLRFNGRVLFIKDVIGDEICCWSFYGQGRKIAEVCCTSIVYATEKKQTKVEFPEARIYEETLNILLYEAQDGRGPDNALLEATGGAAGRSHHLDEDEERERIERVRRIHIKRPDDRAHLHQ
# Sequence of UniProt Q9H6V9 (Q9H6V9 whole entry, looked up): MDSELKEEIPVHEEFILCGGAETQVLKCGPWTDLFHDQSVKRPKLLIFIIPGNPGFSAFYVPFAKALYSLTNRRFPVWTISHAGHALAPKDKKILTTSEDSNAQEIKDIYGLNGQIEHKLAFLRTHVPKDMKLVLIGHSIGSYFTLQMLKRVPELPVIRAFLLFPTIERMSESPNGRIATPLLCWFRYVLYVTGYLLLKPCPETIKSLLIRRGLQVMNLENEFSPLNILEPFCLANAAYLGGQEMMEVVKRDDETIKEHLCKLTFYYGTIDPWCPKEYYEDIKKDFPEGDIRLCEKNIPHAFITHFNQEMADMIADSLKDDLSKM
# Sequence of UniProt Q9NQG6 (Q9NQG6 whole entry, looked up): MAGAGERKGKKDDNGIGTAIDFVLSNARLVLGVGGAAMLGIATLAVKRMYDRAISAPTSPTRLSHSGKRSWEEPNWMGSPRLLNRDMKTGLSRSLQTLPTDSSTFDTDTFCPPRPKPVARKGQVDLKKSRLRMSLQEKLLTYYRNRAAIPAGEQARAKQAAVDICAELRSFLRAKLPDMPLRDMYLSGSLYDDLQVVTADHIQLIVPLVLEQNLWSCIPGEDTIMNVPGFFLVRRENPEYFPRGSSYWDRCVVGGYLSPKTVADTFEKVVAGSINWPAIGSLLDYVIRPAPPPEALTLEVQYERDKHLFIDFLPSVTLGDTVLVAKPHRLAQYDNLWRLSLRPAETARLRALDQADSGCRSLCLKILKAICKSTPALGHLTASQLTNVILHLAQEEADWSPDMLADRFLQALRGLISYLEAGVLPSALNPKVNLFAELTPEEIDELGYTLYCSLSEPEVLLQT
# Sequence of UniProt P45983 (P45983 whole entry, looked up): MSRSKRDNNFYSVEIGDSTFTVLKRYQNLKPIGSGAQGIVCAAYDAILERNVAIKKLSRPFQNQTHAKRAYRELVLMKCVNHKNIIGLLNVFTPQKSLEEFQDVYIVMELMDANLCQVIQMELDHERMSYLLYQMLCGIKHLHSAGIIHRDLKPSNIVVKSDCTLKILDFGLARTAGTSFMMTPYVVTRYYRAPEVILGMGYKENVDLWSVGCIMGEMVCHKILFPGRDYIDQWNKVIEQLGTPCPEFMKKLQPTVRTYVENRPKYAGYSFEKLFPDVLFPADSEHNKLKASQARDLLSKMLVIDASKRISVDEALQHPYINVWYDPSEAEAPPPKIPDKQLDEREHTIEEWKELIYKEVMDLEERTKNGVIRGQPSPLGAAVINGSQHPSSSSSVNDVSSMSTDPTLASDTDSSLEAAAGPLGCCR
Target,log2 fold change [1],log2 fold change (filanesib),log2 fold change (zotarolimus),log2 fold change (idasanutlin),log2 fold change (alisertib),log2 fold change [2],log2 fold change (gefitinib),log2 fold change [3],log2 fold change (lapatinib),log2 fold change (pictilisib)
MAP2K1 (UniProt Q02750),0.022,-0.05,-0.007,-0.047,-0.048,0.02,-0.011,0.029,-0.045,0.04
MAPK8 isoform 3 (UniProt P45983),0.025,0.064,0.018,-0.08,0.007,0.234,-0.026,0.035,-0.045,0.287
KIF3A (UniProt Q9Y496),0.219,-0.091,-0.004,0.056,-0.027,0.137,-0.129,0,-0.063,0.146
IK (UniProt Q13123),0.056,0.156,0.007,0.102,-0.044,0.07,0.027,-0.096,-0.008,-0.035
MIEF1 (UniProt Q9NQG6),0.053,-0.18,0.006,-0.066,-0.033,-0.382 (active),0.051,0.001,0.004,-0.027
MED16 (UniProt Q9Y2X0),-0.032,0.062,-0.029,0.144,-0.024,-0.063,0.016,0.005,0.064,0.011
MAST4 (UniProt O15021),-0.023,-0.114,0.035,-0.103,-0.073,-0.283,-0.031,0.019,0.046,-0.036
KCTD10 (UniProt Q9H3F6),0.086,0.177,-0.095,-0.049,-0.06,0.079,-0.03,-0.105,0.001,-0.039
LUC7L (UniProt Q9NQ29),-0.094,0.178,-0.013,0.052,-0.07,0.024,-0.104,0.017,0.007,0.092
LDAH isoform 2 (UniProt Q9H6V9),0.06,-0.137,0.057,-0.185,-0.041,-0.517 (active),0.004,0.032,-0.005,0.075
KIF13A (UniProt Q9H1H9),0.003,0.01,-0.057,-0.022,-0.022,0.037,0.194,0.139,-0.012,-0.097
MICU2 (UniProt Q8IYU8),0.067,-0.089,-0.142,0.022,-0.067,-0.21,0.038,-0.031,-0.031,0.005
LDLR (UniProt P01130),-0.012,0.005,-0.07,0.009,0.073,-0.017,0.095,0.008,0.042,0.078
ME2 (UniProt P23368),-0.037,0.012,-0.052,0.196,0.002,0.076,0.023,-0.046,-0.003,0.056
KIF1B isoform 4 (UniProt O60333),0.008,-0.128,0.024,-0.006,-0.044,-0.014,-0.004,-0.04,0.013,0.037
KPNA4 (UniProt O00629),0.017,-0.028,0.015,-0.068,-0.026,-0.091,0.041,0.044,-0.017,-0.025
